The source of these data is PubChem BioAssay.

Inconclusive results are not listed. Calls of active or inactive are those of the source.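 Rule for the calls, unless noted: active = inhibition over a set limit, the all-compound mean plus 3 SD, in both replicate runs; inconclusive = over that limit in just one replicate run; inactive = at or under that limit in both runs.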

Experiment [1] can be described thus: Her2 expression decrease, cell viability multiplex – SKBR3 breast tumor cells, AlphaScreen, ATP viability, primary screen (AID 461;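 active = Her2 level under about 52% in both replicate screens, with viability over 70% of control, limit read from the data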;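 for Her2 level: lower value means less Her2 protein in the cells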;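 for viability: percent of carrier control wells set as 100% viability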). The conditions noted are these: SKBR3 Her2 protein level, 18-24 h, measured here: SKBR3 viability, ATP luminescence, at 10 µM.
Experiment [2] deals with Receptor tyrosine-protein kinase erbB-2 (Homo sapiens) (UniProt P04626). Described as above. The conditions noted are these: 18-24 h, at 10 µM, stronger effect = lower value.
Experiment [3] can be described thus: reduced viability of SK-BR-3 breast cancer cells – cell-based, 24 h, human, pilot screen (AID 572;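 active = viability at or below 10% of carrier control in both of two separate runs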;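 note: compound exposure lasted between 18 and 24 h rather than exactly 24 h; 100% = carrier-treated control wells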). The conditions noted are these: SK-BR-3 viability, CellTiter-Glo luminescence, at 10 µM, stronger effect = lower value.
Experiment [4] in a line: HUVEC growth inhibition – cell-based, human, primary screen (AID 575;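 active = viability at or below 30% in both replicate assays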;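 note: 100% = median of untreated cell wells with 0.1% DMSO on each plate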). The conditions noted are these: HUVEC proliferation, CellTiter-Glo luminescence, 72 h; at 10 µM; stronger effect = lower value. Background: Cellular ATP, detected with luciferase, serves as a proxy for viable cell number.
Experiment [5] can be described thus: H69AR cell proliferation blockers – human, duplicate replicates, primary screen (AID 580;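 active = viability at or under a set limit in both replicates, limit being median viability minus 3 SD, cut at about 48% in these data, passing the limit was not always enough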;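 note: 100% = mean luminescence of untreated wells and 0% = no signal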). The conditions noted are these: H69AR lung tumor cells viability, ATP luminescence, 72 h; at 10 µM; stronger effect = lower value.
The nature of experiment [6]: MRP1 drug-resistance reversers in H69AR cells – cell-based, doxorubicin co-treatment, pilot screen (AID 601;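 active = viability loss from added drug above about 55%, and viability with drug at most 40%, in both replicates, limit read from the data, passing the limit was not always enough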). The conditions noted are these: CellTiter-Glo, 72 h, at 10 µM; for differential viability (reversal): stronger effect = higher value.
Experiment [7] can be described thus: yeast transport mutant growth inhibition pilot in 384-well plates, post-Golgi transport modulator project (AID 636; in the data active = inhibition above about 31%). The following applies: absorbance 615 nm, about 18 h, stronger effect = higher value.
Experiment [8] is described as follows: growth suppression of yeast trafficking mutant, preliminary HTS, modulators of trafficking downstream of Golgi apparatus project, 1536-format plate, OD 615 nm (AID 637; in the data active = inhibition above about 30%). The following applies: yeast transport mutant growth, absorbance 615 nm, 18 h; stronger effect = higher value.
Experiment [9] can be described thus: S. cerevisiae growth inhibition in permissive medium (OD615), pilot counter-assay for S. cerevisiae lifespan shortening project, permissive growth control (AID 705;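 active = growth inhibition above 25% in both replicates, a cutoff set 3 SD above the mean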). The conditions noted are these: OD615, 24 h, at 10 µM, stronger effect = higher value.
Experiment [10] is described as follows: S. cerevisiae growth inhibition in restrictive medium, OD615, pilot screen, restrictive growth control, yeast lifespan reduction project (AID 706;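 active = growth inhibition above a set limit, 3 SD over mean compound inhibition, in both replicates, cut at about 43% in these data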;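 note: modified DeaD lifespan yeast strain shifted to restrictive glucose medium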). The conditions noted are these: OD615, 48 h, at 10 µM, stronger effect = higher value.
The nature of experiment [11]: doxorubicin toxicity protection in MRP-1 cells – H69AR cells, CellTiter-Glo, duplicate, MRP-1 activator project, pilot screen (AID 807;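 active = viability increase at or above a cutoff of the median across tested compounds plus 3 SD, cut at about 8.5% in these data, passing the limit was not always enough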;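 note: compound pretreatment 18-22 h then 72 h combined with doxorubicin; 0% = doxorubicin alone and 100% = vehicle without doxorubicin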). The following applies: H69AR viability with doxorubicin, CellTiter-Glo luminescence; at 10 µM; stronger effect = higher value.
Experiment [12] in a line: viability of HCT116 without oncogenic beta-catenin – human colon tumor cells, pilot screen (AID 823;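 active = cell viability at or below a set limit in both duplicate runs, the limit being the all-compound median minus 4 SD, cut at about 23% in these data, passing the limit was not always enough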;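 note: 0% = wells killed by 20 µM Hyamine and 100% = untreated DMSO cell wells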). The following applies: HCT116 beta-catenin knockout viability, CellTiter-Glo, 60 h; at 10 µM; stronger effect = lower value.
Experiment [13] is described as follows: viability of PTEN-null HCT116 cells – cell-based, HCT116 clonal line, CellTiter-Glo, pilot screen (AID 824;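 active = viability at or below 27.92% in each of two runs, the all-compound median minus 4 SD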;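 note: 0% = 20 µM Hyamine control and 100% = vehicle cell control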). The following applies: HCT116 PTEN-deleted viability, 60 h, at 10 µM, stronger effect = lower value.
Experiment [14] is described as follows: RAM pathway blockade in budding yeast – dse1pr::URA3 reporter, 5-FOA selection, pilot screen (AID 869).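 Note: 0% = DMSO wells with no growth and 100% = 10 µM 1-NA-PP1 with full growth; RAM network block rescues cells from 5-FOA so hits raise OD615 growth.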 The conditions noted are these: S. cerevisiae dse1pr::URA3 5-FOA growth, OD615, 2 d; at 10 µM; stronger effect = higher value; strain carries analog-sensitive mutant Cbk1 kinase.
A short description of experiment [15]: RAM signaling pathway blockade in yeast – S. cerevisiae, Pdr1DBD-CYC8 efflux-inhibited sensitized strain, primary screen (AID 1298;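 active = RAM network inhibition above 8.4% in each of two replicates, 3 SD over the compound average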;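 note: 0% = DMSO untreated cells without growth and 100% = 10 µM 1-NA-PP1 full growth; higher means more yeast growth rescued from 5-FOA killing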). The following applies: S. cerevisiae cbk1-as DSE1-URA3 strain, 5-FOA growth OD615, 2 d; at 50 µM; stronger effect = higher value.
Setting [16] is: H69AR cells + 2 uM doxorubicin, measured here: viability with 2 uM doxorubicin, stronger effect = lower value.
The mark [17] stands for this setting: H69AR cells, compound alone cytotoxicity.

Sequence of Receptor tyrosine-protein kinase erbB-2 (Homo sapiens) (P04626 whole entry, looked up): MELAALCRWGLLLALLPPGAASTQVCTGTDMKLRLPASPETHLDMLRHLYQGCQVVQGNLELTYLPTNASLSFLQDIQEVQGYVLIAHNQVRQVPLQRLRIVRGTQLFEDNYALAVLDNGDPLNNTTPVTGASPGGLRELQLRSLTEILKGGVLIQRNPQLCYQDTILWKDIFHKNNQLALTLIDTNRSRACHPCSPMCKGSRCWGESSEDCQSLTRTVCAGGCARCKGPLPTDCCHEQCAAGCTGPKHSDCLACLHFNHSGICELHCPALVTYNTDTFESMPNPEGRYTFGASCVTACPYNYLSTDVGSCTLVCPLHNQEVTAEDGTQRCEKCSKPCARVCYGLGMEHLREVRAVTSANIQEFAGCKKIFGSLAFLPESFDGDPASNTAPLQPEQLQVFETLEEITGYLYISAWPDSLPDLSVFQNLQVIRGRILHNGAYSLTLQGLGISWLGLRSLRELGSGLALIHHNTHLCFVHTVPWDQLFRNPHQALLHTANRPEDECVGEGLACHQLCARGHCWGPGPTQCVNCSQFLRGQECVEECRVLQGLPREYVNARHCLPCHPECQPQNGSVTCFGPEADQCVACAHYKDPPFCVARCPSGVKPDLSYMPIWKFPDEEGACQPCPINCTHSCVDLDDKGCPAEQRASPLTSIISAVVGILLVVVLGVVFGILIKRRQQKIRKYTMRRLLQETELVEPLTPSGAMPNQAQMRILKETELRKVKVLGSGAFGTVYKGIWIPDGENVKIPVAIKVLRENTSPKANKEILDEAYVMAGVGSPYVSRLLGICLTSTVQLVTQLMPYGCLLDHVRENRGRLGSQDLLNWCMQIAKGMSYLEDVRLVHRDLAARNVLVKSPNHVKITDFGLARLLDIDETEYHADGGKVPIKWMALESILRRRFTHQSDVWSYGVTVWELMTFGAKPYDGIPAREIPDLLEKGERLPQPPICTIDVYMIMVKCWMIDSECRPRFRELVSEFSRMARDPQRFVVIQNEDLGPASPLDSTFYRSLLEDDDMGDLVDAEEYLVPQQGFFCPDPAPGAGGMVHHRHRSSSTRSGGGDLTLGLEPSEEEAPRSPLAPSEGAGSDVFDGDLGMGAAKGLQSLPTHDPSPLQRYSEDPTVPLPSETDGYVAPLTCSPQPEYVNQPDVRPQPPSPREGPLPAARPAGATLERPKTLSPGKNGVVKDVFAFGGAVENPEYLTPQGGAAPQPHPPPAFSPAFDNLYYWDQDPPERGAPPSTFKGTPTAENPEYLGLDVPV

A word on the viability: it is a read-out of living cells in per cent, often relative to untreated cells. A word on the inhibition: it is the relative decrease from the control value, in per cent. Turning to `O=C1c2ccccc2C(=O)N1C/C=C/CN1C(=O)c2ccccc2C1=O`, the viability in experiment [1] is 85%; in experiment [3], 85% (inactive); in experiment [4], 86.5% (inactive); in experiment [5] it was 82.8% (inactive); in [6] (setting [16]) it was 92.3%; in experiment [6] (setting [17]), 82.8%. The values for the viability in experiment [12] and in experiment [13] were 90.3% (inactive) and 102% (inactive), respectively. Also, in [2], the Her2 level is 91.5% (inactive). Besides, the differential viability (reversal) in experiment [6] (H69AR cells + 2 uM doxorubicin) is -9.46% (inactive). In addition, the inhibition in experiment [7] is -3.46% (inactive); in experiment [8], -0.33% (inactive); in [14], 3.1% (inactive). Moreover, the growth inhibition in experiment [9] is 2.25% (inactive); in experiment [10], -1.58% (inactive). For the same compound, in [11], the viability increase was -1.04% (inactive). Also, the RAM network inhibition in experiment [15] was 4.65% (inactive).

`COc1cccc(C2C3=C(N=C4SCC(=O)N42)c2ccccc2CC3)c1OC` (stereo not given): the viability in experiment [1] was 103%; in experiment [3], 103% (inactive); in experiment [4], 65.7% (inactive); in experiment [5] it was 98.2% (inactive); in [6] (setting [16]), 78.4%; in [6] (setting [17]), 98.2%. The viability was 65.8% (inactive) in experiment [12] and 68.5% (inactive) in [13]. Moreover, in [2], the Her2 level was 115% (inactive). Further, the differential viability (reversal) in [6] (H69AR cells + 2 uM doxorubicin) was 19.8% (inactive). Moreover, the figures for the inhibition in experiment [7], in experiment [8] and in experiment [14] were -1.69% (inactive), -6.83% (inactive) and 0.915% (inactive), respectively. Moreover, the growth inhibition in experiment [9] was -15.1% (inactive); in experiment [10] it was -9.8% (inactive). Further, the viability increase in experiment [11] was -1.55% (inactive). Also, the RAM network inhibition in experiment [15] is 5.99% (inactive).

Consider `COc1ccc(N(CC(=O)Nc2cc(C)ccc2C)S(=O)(=O)c2c(C)nn(C)c2C)cc1`, for which the viability in experiment [1] is 92%; in experiment [3], 92% (inactive); in [4] it was 73.8% (inactive); in experiment [5], 93.2% (inactive); in experiment [6] (setting [16]), 93.6%; in experiment [6] (setting [17]) it was 93.2%. Moreover, the viability was 83.8% (inactive) in [12] and 80.3% (inactive) in experiment [13]. Besides, the Her2 level in [2] is 114% (inactive). Also, in experiment [6] (H69AR cells + 2 uM doxorubicin), the differential viability (reversal) is -0.425% (inactive). Besides, the inhibition is -0.38% (inactive) in experiment [7], -3% (inactive) in [8] and 0.14% (inactive) in experiment [14]. Also, the values for the growth inhibition in experiment [9] and in experiment [10] were -7.38% (inactive) and -20.5% (inactive), respectively. For the same compound, in [11], the viability increase is -2.75% (inactive). Also, the RAM network inhibition in [15] was 7.15% (inactive).

On to `Cc1nc2ccc(S(=O)(=O)NC(C(=O)Nc3nccs3)C(C)C)cc2s1` (stereo not given), for which the viability in experiment [1] was 87%; in experiment [3], 87% (inactive); in experiment [4], 91.6% (inactive); in [5] it was 95.7% (inactive); in experiment [6] (setting [16]) it was 90.3%; in experiment [6] (setting [17]), 95.7%. The viability in experiment [12] was 101% (inactive); in [13], 104% (inactive). Moreover, the Her2 level in [2] is 93% (inactive). In addition, the differential viability (reversal) in experiment [6] (H69AR cells + 2 uM doxorubicin) was 5.42% (inactive). Moreover, the inhibition in [7] was 0.13% (inactive); in [8] it was -0.17% (inactive); in experiment [14], 1.99% (inactive). Also, the growth inhibition in [9] was -5.25% (inactive); in experiment [10], 2.78% (inactive). The viability increase in [11] was -1.85% (inactive). The RAM network inhibition in [15] is 1.91% (inactive).

In the case of `Cc1ccccc1-n1c(Cn2c(=O)sc3ccccc32)nnc1SCC(N)=O`, the viability in experiment [1] was 96.5%; in experiment [3], 96.5% (inactive); in experiment [4], 92.3% (inactive); in [5], 84.8% (inactive); in [6] (setting [16]), 78.6%; in [6] (setting [17]) it was 84.8%. Besides, the values for the viability in [12] and in experiment [13] were 107% (inactive) and 106% (inactive), respectively. Moreover, the Her2 level in [2] was 94.5% (inactive). Besides, the differential viability (reversal) in experiment [6] (H69AR cells + 2 uM doxorubicin) is 6.29% (inactive). Further, the inhibition in [7] was -6.27% (inactive); in experiment [8], -1.97% (inactive); in experiment [14], 0.455% (inactive). The growth inhibition is -3.65% (inactive) in experiment [9] and -3.06% (inactive) in [10]. The viability increase in experiment [11] was 1.68% (inactive). Besides, in experiment [15], the RAM network inhibition was 4.35% (inactive).
